Data reported in PubChem BioAssay.
The source made the active and inactive calls. How the calls were made is not given here.

Assay: inhibitors of hydroxyurea-induced Chk1 phosphorylation, primary screen, imaging, HeLa, phospho-Chk1 antibody, percent positive cells (AID 1186)
Conditions: hydroxyurea-induced phospho-Chk1 immunofluorescence imaging, higher = more signal

With `COCCOC(=O)N1C(=O)[C@@]2(c3cc(C#CC4(O)CCCCCC4)ccc31)[C@H](C(=O)N1CCCCCCC1)[C@H]1C(=O)O[C@H](c3ccccc3)[C@H](c3ccccc3)N1[C@@H]2c1ccccc1OCCO` as the molecule, how does the z-score read?
Its z-score is -0.0968 (inactive).

For `CCOC(=O)[C@H]1C/C=C/C[C@H](C(=O)OCC)C(=O)O[C@H]2[C@@H](OC)O[C@H](CO)[C@@H](OC(=O)Nc3ccc4c(c3)OCO4)[C@@H]2OC1=O`, which z-score is on record?
Its z-score is -0.18 (inactive).

With `C#CCN(C(/C=C/c1ccccc1)CO)C(C(=O)O)c1ccccc1` (stereo unspecified) as the molecule, how does the z-score read?
Its z-score is 0.301 (inactive).

Which z-score does the source give for `COCC(=C=CC[C@@H](O)c1ccc(CO)o1)CCO` here?
Its z-score is -1 (inactive).

For `O=C1O[C@H](c2ccccc2)[C@H](c2ccccc2)N2[C@H]1[C@@H](C(=O)O)[C@]1(C(=O)Nc3ccc(C#CC4(O)CCCCCC4)cc31)[C@H]2c1ccc(OCCO)cc1`, which z-score is on record?
The z-score was -0.125 (inactive).

With `C=CCOC(=O)[C@H]1[C@@H]2C(=O)O[C@@H](c3ccccc3)[C@@H](c3ccccc3)N2[C@@H](c2ccc(OCCOC(=O)[C@@H]3C[C@@H]4C(=O)NCC(=O)N4[C@@H]3c3ccc(O)cc3)cc2)[C@]12C(=O)Nc1ccccc12` as the molecule, how does the z-score read?
Its z-score is -0.341 (inactive).

Which z-score does the source give for `COCCOC(=O)N1C(=O)[C@@]2(c3ccccc31)[C@H](c1ccc(O)cc1)N1[C@H](c3ccccc3)[C@H](c3ccccc3)OC(=O)[C@H]1[C@@H]2C(=O)N1CCc2cc(OC)c(OC)cc2C1` here?
The z-score was 0.043 (inactive).

Which z-score does the source give for `CCOC(=O)C1=C[C@@H](C(C)C)N(S(=O)(=O)c2ccc(C)cc2)[C@H]1c1ccc(C(C)C)cc1` here?
The z-score was 0.25 (inactive).

For `C=C[C@H](C)[C@@H](O)c1ccc(O)c2ccccc12`, which z-score is on record?
Its z-score is 0.736 (inactive).

With `O=C1C[C@@](C(=O)NC2CC2)(c2ccc([N+](=O)[O-])cc2)[C@@H](c2ccc(CO)cc2)N1CC12CC3CC(CC(C3)C1)C2` as the molecule, how does the z-score read?
Its z-score is -0.635 (inactive).

With `O=c1cccc(CCc2ccccc2)o1` as the molecule, how does the z-score read?
Its z-score is 0.576 (inactive).

Which z-score does the source give for `C=CC[C@@]1(C(=O)O)N=C(c2ccc(OCCCO)cc2)O[C@@H]1c1ccccc1N=[N+]=[N-]` here?
The z-score was 0.103 (inactive).

With `O=c1cccc(C=Cc2ccccc2)o1` as the molecule, how does the z-score read?
The z-score was -0.0971 (inactive).

Which z-score does the source give for `CC(=O)NCCCC[C@@H]1NC(=O)[C@H]2C[C@@H](C(=O)NCCCCCC[N+](C)(C)C)[C@@H](c3cccc(OCCO)c3)N2C1=O` here?
The z-score was -0.372 (inactive).

For `CC1=C2[C@@H](CCc3ccccc3)OB(O)C[C@@H]2n2c(=O)n(-c3ccccc3)c(=O)n2C1`, which z-score is on record?
The z-score was -0.0397 (inactive).

Which z-score does the source give for `[N-]=[N+]=Nc1ccccc1[C@H]1OC(c2ccc(OCCCO)cc2)=N[C@@]1(CCS(=O)(=O)c1ccccc1)C(=O)O` here?
Its z-score is 0.189 (inactive).

With `COC(=O)[C@@]1(Cc2ccc(OC)cc2)[C@H]2c3cc(C(=O)N4CCCC4)n(Cc4cc(F)cc5c4OCOC5)c3C[C@H]2CN1C(=O)c1ccccc1` as the molecule, how does the z-score read?
The z-score was 0.127 (inactive).

With `COc1ccc(C#Cc2ccc3c(c2)[C@]2(C(=O)N3)[C@H](c3ccc(O)cc3)N3[C@H](c4ccccc4)[C@H](c4ccccc4)OC(=O)[C@H]3[C@@H]2C(=O)NC[C@H](O)c2ccccc2)cc1` as the molecule, how does the z-score read?
The z-score was 0.0646 (inactive).

With `CCCNC(=O)[C@@H]1c2ccccc2C(=O)N(Cc2ccccc2)[C@H]1c1ccc(CO)cc1` as the molecule, how does the z-score read?
The z-score was 0.0089 (inactive).

Which z-score does the source give for `COC(=O)C[C@H]1O[C@]2(C(=O)N(Cc3ccccc3)c3ccc(NC(C)=O)cc32)[C@@H](C)[C@@H]1[Si](C)(C)c1ccc(OC)cc1` here?
The z-score was 0.918 (inactive).

Which z-score does the source give for `CC(C)NC(=O)[C@@H]1c2ccccc2C(=O)N(Cc2ccccc2Cl)[C@H]1c1ccc(CO)cc1` here?
The z-score was 0.323 (inactive).

Which z-score does the source give for `COc1ccc(C#Cc2ccc3c(c2)[C@]2(C(=O)N3)[C@H](c3ccc(O)cc3)N3[C@H](c4ccccc4)[C@H](c4ccccc4)OC(=O)[C@H]3[C@@H]2C(=O)N2CCCCCCC2)cc1` here?
The z-score was -0.184 (inactive).

For `O=C1C2C=CC(C(O)c3ccc(F)cc3)N(Nc3ccccc3)C2C(=O)N1c1ccccc1` (stereo unspecified), which z-score is on record?
The z-score was -0.125 (inactive).

With `NC(=O)NCC#Cc1ccc2c(c1)[C@]1(C(=O)N2)[C@H](C(=O)NC[C@H](O)c2ccccc2)[C@H]2C(=O)O[C@H](c3ccccc3)[C@H](c3ccccc3)N2[C@@H]1c1ccc(O)cc1` as the molecule, how does the z-score read?
The z-score was -0.0342 (inactive).

Which z-score does the source give for `COC(=O)C1=CC(CCCO)=CC(C2CC2)N(Cc2sc3ccccc3c2Cl)C=C1C(=O)OC` (stereo unspecified) here?
The z-score was 0.0745 (inactive).

With `O=C1O[C@H](c2ccccc2)[C@H](c2ccccc2)N2[C@H]1[C@@H](C(=O)N1CCN(c3ncccn3)CC1)[C@]1(C(=O)Nc3ccccc31)[C@H]2c1ccc(OCCO)cc1` as the molecule, how does the z-score read?
The z-score was -0.54 (inactive).
